Data taken from PubChem BioAssay AID1159580 (chemical genetic matrix, 2015).
Among all 5,500 compounds or so, about 2,000 (36%) were called active. Not shown: some 18% with an inconclusive outcome. No stated cut-off is given here; in the data, active means normalized growth mostly below about 0.91 (no sharp cut-off); inconclusive means no clear call, values can overlap the other calls; inactive means mostly above about 0.92. Some of the results follow.

Assay: chemical genetic growth profiling, strain panel (AID 1159580);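 further: tested at 20 µM; growth read once vehicle control cultures reached saturation at 30 °C; 1 = growth at the plate median or of vehicle wells; lower values mean less growth of the strain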
Settings: S. cerevisiae deletion strains, growth OD

Measured: normalized growth

CC(=O)O.CC(=O)O.[Cd]
inactive: locus YJL129C, strain trk1, hits give low values 1.1
active: locus YAL013W, strain DEP1, hits give low values 0.225 | locus YAL021C, strain ccr4, hits give low values 0.629 | locus YAL026C, strain drs2, hits give low values 0.436 | locus YAL030W, strain snc1, hits give low values 0.77 | locus YBL061C, strain skt5, hits give low values 0.771 | locus YBR009C, strain hhf1, hits give low values 0.606 | locus YBR021W, strain FUR4, hits give low values 0.106 | locus YBR023C, strain chs3, hits give low values 0.743 | locus YBR171W, strain sec66, hits give low values 0.786 | locus YBR229C, strain ROT2, hits give low values 0.747 | locus YBR231C, strain swc5, hits give low values 0.666 | locus YBR279W, strain paf1, hits give low values 0.635 | locus YCL011C, strain gbp2, hits give low values 0.632 | locus YCL016C, strain dcc1, hits give low values 0.754 | locus YCL029C, strain bik1, hits give low values 0.313 | locus YCL061C, strain MRC1, hits give low values 0.783 | locus YCL069W, strain vba3, hits give low values 0.762 | locus YCR088W, strain abp1, hits give low values 0.654 | locus YDL005C, strain med2, hits give low values 0.513 | locus YDL035C, strain GPR1, hits give low values 0.243 | locus YDL040C, strain nat1, hits give low values 0.589 | locus YDL074C, strain BRE1, hits give low values 0.25 | locus YDL101C, strain DUN1, hits give low values 0.177 | locus YDL134C, strain PPH21, hits give low values 0.467 | locus YDL185W, strain tfp1, hits give low values 0.482 | locus YDL192W, strain arf1, hits give low values 0.144 | locus YDR001C, strain nth1, hits give low values 0.845 | locus YDR069C, strain doa4, hits give low values 0.107 | locus YDR101C, strain arx1, hits give low values 0.319 | locus YDR137W, strain rgp1, hits give low values 0.375 | locus YDR150W, strain NUM1, hits give low values 0.175 | locus YDR159W, strain sac3, hits give low values 0.828 | locus YDR162C, strain NBP2, hits give low values 0.111 | locus YDR195W, strain ref2 0.512 | locus YDR297W, strain sur2, hits give low values 0.727 | locus YDR318W, strain mcm21, hits give low values 0.264 | locus YDR334W, strain swr1, hits give low values 0.532 | locus YDR335W, strain msn5, hits give low values 0.782 | locus YDR388W, hits give low values 0.0738 | locus YDR392W, strain spt3, hits give low values 0.299 | locus YDR502C, strain sam2, hits give low values 0.464 | locus YEL003W, strain gim4, hits give low values 0.681 | locus YEL037C, strain rad23, hits give low values 0.786 | locus YEL061C, strain CIN8 (second series), hits give low values 0.866 | locus YEL061C, strain CIN8, hits give low values 0.342 | locus YER015W, strain faa2, hits give low values 0.632 | locus YER016W, strain bim1, hits give low values 0.702 | locus YER110C, hits give low values 0.499 | locus YER111C, strain swi4, hits give low values 0.872 | locus YER155C, strain BEM2 (second series), hits give low values 0.446 | locus YER155C, strain BEM2, hits give low values 0.519 | locus YER167W, strain BCK2, hits give low values 0.269 | locus YFR010W, strain ubp6, hits give low values 0.356 | locus YGL078C, strain dbp3, hits give low values 0.466 | locus YGL086W, strain mad1, hits give low values 0.256 | locus YGL167C, strain pmr1, hits give low values 0.493 | locus YGL173C, strain kem1, hits give low values 0.68 | locus YGL227W, strain vid30, hits give low values 0.901 | locus YGL240W, strain doc1, hits give low values 0.711 | locus YGL248W, strain PDE1, hits give low values 0.356 | locus YGL253W, strain hxk2, hits give low values 0.825 | locus YGR078C, strain PAC10, hits give low values 0.721 | locus YGR135W, strain pre9, hits give low values 0.565 | locus YGR229C, strain SMI1, hits give low values 0.11 | locus YGR252W, strain gcn5, hits give low values 0.253 | locus YHR013C, strain ard1, hits give low values 0.303 | locus YHR027C, strain rpn1, hits give low values 0.58 | locus YHR030C, strain SLT2, hits give low values 0.508 | locus YHR079C, strain IRE1 (second series), hits give low values 0.196 | locus YHR094C, strain hxt1, hits give low values 0.529 | locus YHR129C, strain ARP1, hits give low values 0.563 | locus YHR142W, strain chs7, hits give low values 0.761 | locus YHR200W, strain rpn10, hits give low values 0.513 | locus YIL066C, strain RNR3, hits give low values 0.27 | locus YIL073C, strain SPO22, hits give low values 0.134 | locus YIL125W, strain kgd1, hits give low values 0.356 | locus YIR030C, strain dcg1, hits give low values 0.383 | locus YJL092W, strain hpr5, hits give low values 0.744 | locus YJL095W, strain BCK1 (second series), hits give low values 0.669 | locus YJL095W, strain BCK1, hits give low values 0.266 | locus YJL115W, strain asf1, hits give low values 0.858 | locus YJL134W, strain LCB3, hits give low values 0.643 | locus YJL154C, strain vps35, hits give low values 0.485 | locus YJL164C, strain tpk1, hits give low values 0.684 | locus YJL166W, strain qcr8, hits give low values 0.59 | locus YJL168C, strain set2, hits give low values 0.4 | locus YJL187C, strain SWE1 (second series), hits give low values 0.326 | locus YJL187C, strain SWE1, hits give low values 0.771
